High-throughput results (PubChem BioAssay)
Only some compounds are listed: those with a hit (about 2.2% of all), similar ones and a draw of the others.
PAX8 reporter: PAX8 transcriptional activity inhibition | RMG-I TPO-luciferase reporter, SteadyGlo, 24 h | inhibition, % at 12.6 µM | 360,000 compounds, 1.2% hits;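 active means mean replicate inhibition at least 60% with every replicate also reaching 60%; inconclusive means only one of the two criteria is met; inactive means mean below 60% and not all replicates reaching 60%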;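 further: luciferase light reporting Pax8 driven TPO promoter activity; plate controls were median of neutral control wells for no effect and mitoxantrone controls for full effect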
LMP1 NFkB inh: reduces LMP1-driven NF-kappaB luciferase signal; LMP1-induced NF-kappaB luciferase reporter cells, luminescence; inhibition, % at 12.5 µM; 350,000 compounds, 0.69% hits; AID 504558; in the data active means inhibition above about 41%; inconclusive means no clear call, values can overlap the other calls;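 further: 0% = neutral control wells and 100% = reference inhibitor control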
EWS-Fli block: blocks EWS/Fli oncoprotein-driven transcription; A673 NR0B1-luciferase reporter, viability-normalised; inhibition, % at 12.6 µM; 350,000 compounds, 0.67% hits; AID 651661;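 active means mean inhibition of at least 50% after viability correction, with every replicate also passing that limit; inconclusive means mean reaches 50% but only one of two replicates passes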;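 further: firefly luciferase signal divided by Alamar Blue viability fluorescence both relative to DMSO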
Shn3 inh set2: reduces Shn3 3'UTR luciferase signal in osteoblasts | Clone20 osteoblast Shn3 3'UTR firefly luciferase, 24 h | inhibition, % at 12.5 µM | 360,000 compounds, 0.52% hits | AID 588674;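 active means mean inhibition of at least 75% with every replicate also reaching 75%; inconclusive means mean inhibition at least 75% but some replicate below; inactive means mean inhibition below 75%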;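 further: 0% = median of neutral control wells and 100% = pilot-screen positive control compound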
LGR2 inh: Drosophila LGR2 receptor signaling inhibition; HEK293 LGR2, CRE-luciferase, bursicon-stimulated, 4 h; inhibition, % at 9.99 µM; 380,000 compounds, 0.35% hits; AID 720647;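 active means drop in luminescence signal, shown as inhibition above about 50% in the replicate tests, limit read from the data, passing the limit was not always enough; inconclusive means probably only some replicates passing the limit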;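 further: agonist challenge used bursicon conditioned medium at about half maximal strength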
MITF TRPM1 inh: inhibitors of MITF-driven TRPM1 promoter in melanoma cells. SK-MEL-5 TRPM1 promoter luciferase, 24 h. inhibition, % at 12.5 µM. 330,000 compounds, 0.83% hits;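 active means mean inhibition across replicates of 60% or more, whatever share of single replicates reaches that level; inconclusive means some that reach 60%, reason not given; inactive means mean inhibition across replicates below 60%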
The depositor's hits bear a star; ? = inconclusive; . = no result shown; ! = not confirmed by another sample.

SMILES | PAX8 reporter | LMP1 NFkB inh | EWS-Fli block | Shn3 inh set2 | LGR2 inh | MITF TRPM1 inh
C[C@@H]1CN([C@H](C)CO)S(=O)(=O)c2ccc(C#CC3CCCC3)cc2O[C@H]1CN(C)Cc1cccnc1 | 87* | . | 17 | . | 14 | .
CN(C)CCNc1ncnc2c1sc1nc(-c3ccccc3)c3c(c12)CCCC3 | 64* | -9 | 45 | -26 | 26 | 9
COC(=O)C[C@@H]1C[C@@H]2c3cc(NC(=O)c4ccc5c(c4)OCO5)ccc3O[C@@H]2[C@@H](CO)O1 | 5 | . | -24 | . | 14 | .
Cc1nnc(NC(=O)c2nc(S(=O)(=O)Cc3ccccc3C)ncc2Cl)s1 | 24 | 81* | . | 96* | -39 | 80*
Cc1ccc(S(=O)(=O)Nc2ccccc2-c2ccccc2NS(=O)(=O)c2ccc(C)cc2)cc1 | . | 6 | . | -4 | . | 7
CCOc1cccc(CNc2nnnn2C)c1 | 1 | 79* | -5 | 19 | -8 | 5
C[C@@H]1CN([C@H](C)CO)C(=O)c2cc(NS(=O)(=O)c3cccs3)ccc2O[C@H]1CN(C)S(=O)(=O)c1cn(C)cn1 | -8 | . | 4 | . | 10 | .
COCC(=O)N1CCC2(CC1)CN(S(C)(=O)=O)[C@H](CO)c1[nH]c3cc(OC)ccc3c12 | . | . | 29 | . | -28 | .
c1ccc(CNc2nc(-c3ccccn3)nc3ccccc23)cc1 | 37 | 27 | 33 | 64 | 28 | 27
O=C(C[C@H]1CC[C@@H]2[C@H](COC[C@@H](O)CN2S(=O)(=O)c2ccccc2)O1)NCc1ccc2c(c1)OCO2 | 2 | . | 4 | . | -34 | .
CCOC(=O)c1ccc(NC(=O)c2ccc(C)c(S(=O)(=O)N3CCOCC3)c2)cc1 | . | 19 | . | 42 | . | 69*
O=C(COC(=O)/C=C/c1ccc(OC(F)F)cc1)Nc1ccc2[nH]c(=O)[nH]c2c1 | -12 | -28 | -2 | 97* | . | -10
O=C1ON=C(c2ccccc2[N+](=O)[O-])/C1=C/c1cccc([N+](=O)[O-])c1O | 3 | 71* | 1 | 5 | 10 | 5
CN(C)c1ccc2c(c1)[C@@H]1C[C@H](CC(=O)NCc3ccc(-c4ccccc4)cc3)O[C@@H](CO)[C@@H]1O2 | 14 | . | 4 | . | 1 | .
COc1cccc(S(=O)(=O)N2CC3(CCN(C)CC3)c3c([nH]c4cc(OC)ccc34)[C@@H]2CO)c1 | -8 | . | 1 | . | -7 | .
CCn1nc(C)cc1-c1nnc(Sc2ncc([N+](=O)[O-])s2)n1C | 78* | 16 | 69* | 95* | -2 | 94*
O=c1[nH]nc(Sc2ncnc3sccc23)n1CCc1ccccc1 | 83* | 20 | . | 48 | . | 23
C=CCNc1ncnc2c1ncn2C1OC(CO)C(O)C1O (configuration not stated) | . | 5 | . | 43 | . | 6
C[C@@H]1CN([C@@H](C)CO)C(=O)c2cc(C#CCN(C)C)cnc2O[C@@H]1CN(C)C(=O)Cc1ccccc1 | -4 | . | -2 | . | 12 | .
NCC(c1ccccc1)c1c[nH]c2ccccc12 (configuration not stated) | -3 | 5 | -10 | 6 | 20 | 18
COc1cccc(/C=C2\SC(=S)N(CCCC(=O)N3CCCCC3CCO)C2=O)c1 (configuration not stated) | 67* | 4 | ? | 12 | 3 | 29
COc1ccccc1/C=C1\SC(=S)N(CCC(=O)N2CCCCC2CCO)C1=O (configuration not stated) | -2 | 10 | 2 | -19 | 10 | -2
O=c1c2c3nc4ccccc4nc3n(-c3ccc4c(c3)OCCO4)c2ncn1C1CCCC1 | . | -5 | . | 9 | . | 82*
Cc1ccc(-c2c[n+](CC(=O)N3c4ccccc4Sc4ccccc43)c3n2CCC3)cc1 | 91* | 4 | -11 | -9 | 6 | 18
O=C1S/C(=C\c2ccc(N3CCOCC3)o2)C(=O)N1Cc1c(F)cccc1Cl | . | -1 | 13 | 96* | 11 | 2
SMILES | PAX8 reporter | LMP1 NFkB inh | EWS-Fli block | Shn3 inh set2 | LGR2 inh | MITF TRPM1 inh
O=C(CCCN1C(=O)/C(=C/c2ccccc2Cl)SC1=S)NNC(=O)c1ccccc1 | 26 | 23 | 45 | 10 | 30 | 8
CCCOc1ccc(-c2cc3onc(-c4ccccc4)c3c(=O)n2C)cc1 | -19 | -24 | 62* | -19 | -1 | -37
CCC(=O)OCOc1ccc(/C=C2/CCC(CN(C)C)C2=O)cc1 (configuration not stated) | 37 | 1 | 9 | 78 | . | 67*
O=[N+]([O-])c1ccc(NN=Cc2cccc3ccccc23)nc1 | -10 | -21 | -24 | -25 | -24 | -26
CC(C)c1ccc2c(c1)C(N1CCNCC1)Cc1ccc(F)cc1S2 (configuration not stated) | 31 | . | 22 | . | 104* | .
CC=Cc1ccc2n(c1=O)C[C@H]1[C@H](CO)[C@@H](C(=O)NCc3ccccc3)N(Cc3cncnc3)[C@@H]21 (mixture of isomers) | . | . | 2 | . | 0 | .
CCCC(=O)Nc1ccc2c(c1)C(=O)N(C)[C@H]1CC[C@H](CC(=O)NCC(F)(F)F)O[C@@H]1CO2 | -6 | . | -9 | . | 15 | .
CCCCOc1ccc(Br)cc1/C(C)=N/NC1=NCCN1 | . | 28 | . | 88* | . | 82*
Clc1ccc(-c2nnc(NC3=NCCCCC3)o2)cc1 | . | 46* | . | 16 | . | 12
COc1ccc(OC)c(S(=O)(=O)NC(C)CCc2ccccc2)c1 (configuration not stated) | 8 | 51* | 1 | -33 | 6 | 5
COc1ccc(OCCN2CCN(C(=O)c3ccc(OC)cc3)CC2)cc1 | 17 | 14 | 32 | 13 | 4 | -4
O=C(NC1CCCCC1)C(c1cccs1)N(C(=O)Cc1c[nH]c2ccccc12)c1ccc(F)cc1 (configuration not stated) | 97* | -12 | . | 7 | . | 18
CCN1[C@H](C(=O)Nc2ccccc2)[C@@H](CO)[C@@H]2Cn3c(ccc(-c4ccc(F)cc4)c3=O)[C@@H]21 | . | . | -4 | . | -9 | .
Cn1c(=O)c2c(nc(NCc3ccco3)n2C/C=C/c2ccccc2)n(C)c1=O | . | 42* | . | 88* | . | 54
C=CCNC(=O)C1CC1(c1cccc(C)c1)c1cccc(C)c1 (configuration not stated) | 3 | . | -6 | 9 | 10 | .
COCCCN=C1NN=C(c2cc(C)n(-c3ccccc3F)c2C)CS1 | -36 | 33 | 58* | 39 | 6 | 26
C[C@@H](NC(=O)C[C@@H]1CC[C@@H]2[C@H](COC[C@H](O)CN2Cc2cc(F)ccc2F)O1)c1ccccc1 | 68* | . | 5 | . | -4 | .
O=C(Nc1nnc(-c2ccc(Cl)cc2)o1)C1CCCCC1 | 7 | -13 | -8 | -6 | -6 | -15
COCCNC(=O)/C(C#N)=C/c1ccc(O)cc1 | 3 | -6 | -4 | -11 | 11 | 0
c1ccc(-n2nnnc2Sc2ncnc3sc4c(c23)CCCC4)cc1 | 22 | -10 | . | ? | 66* | 63*
